{"source": "PubChem BioAssay AID434998", "about": "(Southern Research Specialized Biocontainment Screening …, 2010)", "note": "Unmarked numbers belong to inactive results. The rule behind the calls is not given here."}
{"assay": "S. Typhi GFP reporter counter-screen inhibition, SAR follow-up, counter-screen for PhoP regulon inhibitor project, purified and synthesized compounds, round 3 (AID 434998)", "conditions": "S. typhi GFP reporter fluorescence, high Mg2+ counter-screen, 4 h; series mostly up to 150 µM; inhibition: at the top concentration", "units": {"inhibition": "%"}}
{"smiles": "O=C(Nc1ccc(Cl)cc1)N1CCCN(Cc2ccccc2Br)C1", "inhibition": 1.59}
{"smiles": "O=C(Nc1cccc(F)c1)N1CCCN(Cc2ccccc2F)C1", "inhibition": 14.9}
{"smiles": "N#Cc1ccccc1NC(=S)NCc1ccc(Cl)cc1", "inhibition": -7.18}
{"smiles": "O=C1C2=C(Nc3ccccc3SC2c2cccc(I)c2)c2ccccc21", "note": "(centres undefined)", "inhibition": -114}
{"smiles": "O=C(Nc1ccc(Cl)cc1)N1CCCN(Cc2ccc(Br)cc2)C1", "inhibition": 3.12}
{"smiles": "Cc1cccc(NC(=O)N2CCCN(Cc3ccccc3F)C2)c1", "inhibition": 15.7}
{"smiles": "N#Cc1ccc(NC(=S)NCc2ccc(Cl)cc2)cc1", "inhibition": -7.11}
{"smiles": "COc1ccccc1CNC(=S)Nc1ccncc1", "inhibition": 1.37}
{"smiles": "O=C(Nc1cccc(I)c1)N1CCCN(Cc2ccccc2F)C1", "inhibition": 18.6}
{"smiles": "O=C(Nc1cccc(C(F)(F)F)c1)N1CCCN(Cc2ccccc2F)C1", "inhibition": 18.6}
{"smiles": "O=C(Nc1ccc(I)cc1)N1CCCN(Cc2ccccc2F)C1", "inhibition": 8.77}
{"smiles": "Cc1ccccc1CNC(=S)Nc1ccncc1", "inhibition": -0.79}
{"smiles": "Cc1ccc(NC(=O)N2CCCN(Cc3ccccc3F)C2)cc1", "inhibition": 2.92}
{"smiles": "S=C(NCCc1ccc(Cl)cc1)Nc1ccncc1", "inhibition": -10.1}
